# Results published in ChEMBL document CHEMBL4513141, “CO-ADD screening of NIH (USA) - Clinical Collection” (2021).
# Potency and affinity values are given separately.
# System: Cryptococcus neoformans
# Conditions: Concentration 20 uM; ASSAY_TEST Inhibition of Fungal Growth; detection method Resazurin; Absorption (OD600-OD570); plate type 384well; NBS; CORNING #3640
row,SMILES,Inhibition [%]
1,Sc1ncnc2nc[nH]c12 [MERCAPTOPURINE ANHYDROUS],-0.87
2,CN(C)[C@@H]1C(=O)C(C(=O)NCN2CCCC2)=C(O)[C@@]2(O)C(O)=C3C(=O)c4c(O)cccc4[C@@](C)(O)C3CC12 (some centres not stated),-8.19
3,CC(=O)O.CC(C)C[C@H](NC(=O)[C@@H](COC(C)(C)C)NC(=O)[C@H](Cc1ccc(O)cc1)NC(=O)[C@H](CO)NC(=O)[C@H](Cc1c[nH]c2ccccc12)NC(=O)[C@H](Cc1c[nH]cn1)NC(=O)[C@H]1CCC(=O)N1)C(=O)N[C@H](CCCNC(=N)N)C(=O)N1CCC[C@@H]1C(=O)NNC(N)=O,-3.07
4,OCc1cc(C(O)CNCCCCCCOCCCCc2ccccc2)ccc1O (configuration not stated) [SALMETEROL],-8.37
5,CCCc1cc(=O)[nH]c(=S)[nH]1 [PROPYLTHIOURACIL],-1.39
6,COc1ccc(Cl)cc1C(=O)NCCc1ccc(S(=O)(=O)NC(=O)NC2CCCCC2)cc1 [GLYBURIDE],1.86
7,Cc1cccc(C)c1NC(=O)C(C)N (configuration not stated) [TOCAINIDE],0.27
8,O=C(CCCN1CC=C(n2c(=O)[nH]c3ccccc32)CC1)c1ccc(F)cc1 [DROPERIDOL],-8.67
9,CCCCNc1cc(C(=O)O)cc(S(N)(=O)=O)c1Oc1ccccc1 [BUMETANIDE],1
10,CC[N+](C)(CC)CCOC(=O)C(O)(c1ccccc1)C1CCCCC1.[Br-] (configuration not stated) [OXYPHENONIUM BROMIDE],-6.44
11,N[C@@H]1CONC1=O [CYCLOSERINE],-5.65
12,Nc1ccc2cn[nH]c2c1,6.83
13,COC(=O)C1=C(C)NC(C)=C(C(=O)OCCN(C)Cc2ccccc2)C1c1cccc([N+](=O)[O-])c1.Cl (configuration not stated) [NICARDIPINE HYDROCHLORIDE],-9.15
14,CS(=O)(=O)O.Oc1ccc(C2CNCCc3c2cc(O)c(O)c3Cl)cc1 (configuration not stated) [FENOLDOPAM MESYLATE],-12.04
15,CC(C)(C)NC(=O)[C@H]1CC[C@H]2[C@@H]3CC[C@H]4NC(=O)C=C[C@]4(C)[C@H]3CC[C@]12C [FINASTERIDE],-1.89
16,Cc1[nH]c(=O)c(C#N)cc1-c1ccncc1 [MILRINONE],-6.55
17,CN1CCC(=C2c3ccccc3CCc3sccc32)CC1.O=C(O)/C=C\C(=O)O,-10.62
18,Cl.O.O=C(c1ccc(F)cc1)C1CCN(CCn2c(=S)[nH]c3ccccc3c2=O)CC1,0.24
19,CC(Oc1c(Cl)cccc1Cl)C1=NCCN1.Cl (configuration not stated) [LOFEXIDINE HYDROCHLORIDE],-0.75

row,SMILES,Inhibition [%]
1,Cl.O.OC[C@H]1O[C@@H](n2cnc3c(N[C@H]4CCC[C@@H]4O)ncnc32)[C@@H](O)C1O (some centres not stated),-2.1
2,CCc1cccc2c3c([nH]c12)C(CC)(CC(=O)O)OCC3 (configuration not stated) [ETODOLAC],-2.08
3,CN(C)CCN(Cc1ccccc1)c1ccccn1.Cl [TRIPELENNAMINE HYDROCHLORIDE],2.92
4,CC1=C(/C=C/C(C)=C/C=C/C(C)=C/C(=O)O)C(C)(C)CCC1 [TRETINOIN],-0.54
5,Cl.O=C(O)/C=C/c1ccc(Cn2ccnc2)cc1,-5.32
6,Cc1ccc(N(CC2=NCCN2)c2cccc(O)c2)cc1 [PHENTOLAMINE],-2.31
7,COc1ccc2c(c1)c(CC(=O)O)c(C)n2C(=O)c1ccc(Cl)cc1.O,1.93
8,NS(=O)(=O)c1cc2c(cc1C(F)(F)F)NC(Cc1ccccc1)NS2(=O)=O (configuration not stated) [BENDROFLUMETHIAZIDE],-1.07
9,CC(=O)O[C@H]1C[C@@H]2CC[C@@H]3[C@H](CC[C@@]4(C)[C@H]3C[C@H]([N+]3(C)CCCCC3)[C@@H]4OC(C)=O)[C@@]2(C)C[C@@H]1N1CCCCC1.[Br-] [VECURONIUM BROMIDE],2.54
10,N#Cc1ccc(C(c2ccc(C#N)cc2)n2cncn2)cc1 [LETROZOLE],-8.63
11,CC(C(O)c1ccc(O)cc1)N1CCC(Cc2ccccc2)CC1.O.O=C(O)C(O)C(O)C(=O)O (configuration not stated),-4.72
12,O=C(O)c1cc(-c2ccc(F)cc2F)ccc1O [DIFLUNISAL],-3.56
13,Nc1nc2c(ncn2COCCO)c(=O)[nH]1 [ACYCLOVIR],-1.27
14,CCCc1nc(C(C)(C)O)c(C(=O)OCc2oc(=O)oc2C)n1Cc1ccc(-c2ccccc2-c2nnn[nH]2)cc1 [OLMESARTAN MEDOXOMIL],-0.73
15,Nc1ccn([C@@H]2CS[C@H](CO)O2)c(=O)n1 [LAMIVUDINE],-7.82
16,Cl.Nc1c2c(nc3ccccc13)CCCC2 [TACRINE HYDROCHLORIDE],-5.28
17,Cc1nc(=O)c2cc(CN(C)c3ccc(C(=O)N[C@@H](CCC(=O)O)C(=O)O)s3)ccc2[nH]1 [RALTITREXED],-0.58
18,Cc1nccn1CC1CCc2c(c3ccccc3n2C)C1=O (configuration not stated) [ONDANSETRON],-0.32
